Assay outcomes deposited in PubChem by Broad Institute.
Sampled rows, rich in hits. Any-hit rate of the full collection: about 3.3%.
SIRT5 inh = sirtuin-5 (human) deacylase inhibition; Q9NXA8; Purified SirT5, succinyl-peptide AMC, trypsin-coupled fluorescence; inhibition, % at 15 µM; actives 1.1% (n = 330,000); AID 652115; in the data active = inhibition above about 15%
Target sequence (Q9NXA8 whole entry, looked up): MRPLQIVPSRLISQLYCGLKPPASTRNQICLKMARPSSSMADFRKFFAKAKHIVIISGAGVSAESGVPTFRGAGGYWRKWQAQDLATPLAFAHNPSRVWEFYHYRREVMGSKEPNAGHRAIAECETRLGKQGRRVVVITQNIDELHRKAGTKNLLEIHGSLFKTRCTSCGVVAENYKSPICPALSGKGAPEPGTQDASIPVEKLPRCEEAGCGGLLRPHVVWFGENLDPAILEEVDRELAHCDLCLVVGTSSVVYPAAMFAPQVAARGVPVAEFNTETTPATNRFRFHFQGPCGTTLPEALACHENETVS
FGF22 binding = binders of recombinant human FGF22 by thermal shift. actives 1.5% (n = 340,000). SYPRO orange fluorescence; percent of sucrose octasulfate shift, DMSO zero. Q9HCT0. activity (Tm shift, normalised), % at 9.99 µM;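 active = mean Tm shift, scaled 0 neutral to 100 positive control, at about 1.3% or above, every replicate too, limit read from the data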
ERAP1 HTS inh = inhibitors of human ERAP1 aminopeptidase; inhibition, % at 10.7 µM; Q9NZ08; actives 0.15% (n = 340,000); AID 652197; recombinant ERAP1, Leu-AMC fluorescence, 60 min;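 active = mean replicate inhibition of at least 30%, or all replicates individually reaching that 30% level; inactive = mean below 30% and not every replicate reaching it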;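 also: 0% = neutral control wells and 100% = L-leucinethiol positive control wells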
CASP6 VEID inh = inhibitors of human caspase-6; P55212; purified caspase-6, Z-VEID-R110 cleavage fluorescence; inhibition, % at 12.5 µM; actives 0.53% (n = 350,000); AID 686996;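 active = mean inhibition across replicates at least about 35%, with every replicate also reaching that limit, limit read from the data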;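 also: 0% = median of neutral control wells and 100% = no fluorescence left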
Target sequence (P55212 24-179 limits assumed): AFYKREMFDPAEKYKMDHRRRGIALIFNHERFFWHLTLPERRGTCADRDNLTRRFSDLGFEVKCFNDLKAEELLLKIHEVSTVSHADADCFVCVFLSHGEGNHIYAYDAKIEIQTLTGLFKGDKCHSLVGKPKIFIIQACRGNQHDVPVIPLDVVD
Target sequence (P55212 194-293 limits assumed): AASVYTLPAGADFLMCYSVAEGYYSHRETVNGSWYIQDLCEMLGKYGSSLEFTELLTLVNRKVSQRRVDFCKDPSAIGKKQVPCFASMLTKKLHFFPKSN
GSIS activator = primary screen for activators of insulin secretion dependent on glucose, INS-1E cells, GLuc reporter luminescence. actives 0.61% (n = 370,000). INS-1E GLuc reporter insulin secretion, 2-3 h. activation, % at 16.6 µM. AID 743287;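 active = lowest replicate activation of at least 40%, so every replicate reaches that level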;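 also: 0% = median of neutral control wells and 100% = median of IBMX positive control wells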
An asterisk follows results filed as active; x = no result shown; ! = not confirmed by another sample.

SMILES	SIRT5 inh	FGF22 binding	ERAP1 HTS inh	CASP6 VEID inh	GSIS activator
COc1ccc(S(=O)(=O)NNC(=O)C23CC4CC(CC(C4)C2)C3)cc1	3	0	4	5	5
CCN=C1S/C(=C/c2ccc(-c3ccc(Cl)cc3C(=O)O)o2)C(=O)N1CC	6	-1	-11	36*	88*
O=C1Cc2ccccc2C(=O)N1c1ccccc1	-1	42	-3	26	-2
C[C@@H]1CN([C@H](C)CO)C(=O)c2c(c3ccccc3n2C)-c2ccccc2CO[C@@H]1CN(C)Cc1cccc(F)c1	2	0	-5	-1	-21
Cc1ccccc1OCc1n(CC(=O)OC2CC(C)CCC2C(C)C)c2ccccc2[n+]1C (configuration not stated)	-2	43*	14	2	77*
CO[C@H]1CN(C)C(=O)c2ccc(NS(=O)(=O)c3ccc(C)cc3)cc2OC[C@@H](C)N(Cc2nccs2)C[C@@H]1C	-3	0	0	0	-10
c1ccc(-c2nc(-c3cccs3)[nH]c2-c2ccccc2)cc1	15*	0	1	-4	9
C[C@@H]1CN([C@@H](C)CO)C(=O)CCCn2cc(nn2)CO[C@H]1CN(C)Cc1cccc(C(F)(F)F)c1	-3	0	-4	0	-3
COCCNC(=O)C[C@@H]1C[C@H]2c3cc(NC(=O)CC4CC4)ccc3O[C@H]2[C@H](CO)O1	-20	0	-3	0	4
C/C=C/c1ccc2c(c1)O[C@H](CN(C)C(=O)Nc1ccc(C(F)(F)F)cc1)[C@H](C)CN([C@H](C)CO)S2(=O)=O	12	1.8*	0	-1	-25
CCCNC(=O)Nc1ccc2c(c1)C(=O)N(C)C[C@@H](OC)[C@@H](C)CN(CCC)[C@@H](C)CO2	0	x	0	-8	4
c1ccc2nc(SCc3cn4ccccc4n3)cnc2c1	0	43*	0	-2	5
COc1ccc(/C=N/NC(=O)CCn2c3ccccc3c3ccccc32)cc1OC	1	0	11	4	54*
Cc1ccc(S(=O)(=O)/N=C2\C=C(Nc3cccc(C(=O)O)c3)C(=O)c3ccccc32)cc1	-3	0	-31	99*	-14
C[C@H](CO)N1C[C@H](C)[C@H](CN(C)S(=O)(=O)c2ccc(F)cc2)Oc2cc(C3=CCCCC3)ccc2S1(=O)=O	32*	1	0	-3	11
O=Cc1ccccc1-n1cncn1	-5	0	-4	x	14
C[C@H]1CN([C@@H](C)CO)C(=O)Cc2cc(NS(=O)(=O)c3ccc(F)cc3)ccc2O[C@H]1CN(C)S(=O)(=O)c1ccccc1	-2	0	1	0	-6
C[C@H](CO)N1C[C@H](C)[C@H](CN(C)Cc2cccc(C(F)(F)F)c2)Oc2ncc(C#Cc3ccccc3)cc2C1=O	29*	-1	-2	2	-12
CN=c1sc2c(n1C)C(=O)c1ccccc1C2=O	-3	0	3	63*	-37
CO[C@@H]1CN(C)C(=O)c2ccc(NC(=O)C3CCC3)cc2OC[C@H](C)N(C)C[C@@H]1C	-3	0	1	-14	-7
Cc1nonc1CC(=O)N1CCCC(C(=O)c2cccc(C(F)(F)F)c2)C1 (configuration not stated)	-1	46*	2	-7	-15
C[C@@H]1CN([C@H](C)CO)C(=O)c2cccc(NC(=O)Nc3ccc4c(c3)OCO4)c2O[C@@H]1CN(C)Cc1ccc(C(F)(F)F)cc1	14	-1	1	-4	-17
C[C@@H]1CN([C@@H](C)CO)C(=O)c2cc(NC(=O)C3CCCCC3)ccc2O[C@@H](C)CCCCO[C@@H]1CN(C)S(=O)(=O)c1cn(C)cn1	-1	1	-3	-3	22
Cc1ccccc1S(=O)(=O)N(C)C[C@H]1OCc2ccccc2-c2c(n(C)c3ccccc23)C(=O)N([C@H](C)CO)C[C@@H]1C	8	0	0	-1	-15
COc1cccc(S(=O)(=O)Nc2ccc3c(c2)OC[C@H](C)N(C(=O)Cc2cccnc2)C[C@@H](C)[C@@H](OC)CN(C)C3=O)c1	x	x	x	x	9
SMILES	SIRT5 inh	FGF22 binding	ERAP1 HTS inh	CASP6 VEID inh	GSIS activator
O=C(Nc1ccc(NC(=O)c2cccs2)cc1)c1ccc2c(c1)OCO2	-2	0	0	-3	47*
COc1ccc(CN(C)C[C@H]2Oc3ccc(NS(=O)(=O)c4c(C)noc4C)cc3CC(=O)N([C@H](C)CO)C[C@@H]2C)cc1	7	0	1	-1	6
Cc1cc(C(C)(C)C)ccc1NC(=O)CC(C)(C)CC(=O)O	-6	0	4	0	-14
CC1CN(C(=O)Nc2ccc(Br)cc2Cl)CC(C)O1 (configuration not stated)	67*	0	3	2	23
COc1cccc(-c2ccc(C3[C@@H]4CN(C(=O)C5CC5)C[C@H]3N4)cc2)c1 (some centres not stated)	5	x	-4	1	7
O=C(COC(=O)c1cn(-c2ccccc2)nc1-c1ccc(F)cc1)Nc1ncc(Cl)cc1Cl	1	44*	0	4	-1
C[C@H]1CN([C@@H](C)CO)C(=O)Cc2cc(NC(=O)C3CC3)ccc2O[C@H]1CN(C)S(=O)(=O)c1ccccc1	-1	0	2	-2	14
C/C=C/c1ccc(C2[C@@H]3CN(C(=O)Nc4ccc(C(F)(F)F)cc4)C[C@H]2N3)cc1 (some centres not stated)	x	0	x	x	190*!
COCC(=O)Nc1ccc2c(c1)OC[C@H](C)N(Cc1cc(F)ccc1F)C[C@@H](C)[C@@H](OC)CN(C)C2=O	0	0	3	-2	-5
O=C(N/N=C/c1cc(Br)c(Br)s1)c1ccncc1	2	44*	1	-2	x
Cc1ccccc1S(=O)(=O)N1[C@@H](c2ccc(F)cc2)C(C(=O)O)=CC[C@H]1c1ccc(Cl)cc1	2	2.2*	5	3	-4
C[C@H](NC(=O)N(C)C[C@@H]1OCc2ccccc2-c2c(n(C)c3ccccc23)C(=O)N([C@@H](C)CO)C[C@@H]1C)c1ccccc1	-1	0	4	-1	-7
O=C(C[C@@H]1CC[C@@H]2[C@H](COC[C@H](O)CN2Cc2ccc(Oc3ccccc3)cc2)O1)Nc1nccs1	-2	0	1	-1	0
CCOC(=O)/C(=C\C=C\N1CCOCC1)C(C)=O	16*	0	15	19	0
O=C(c1cccc(S(=O)(=O)N2CCCCCC2)c1)N1CCN(c2ccccc2F)CC1	0	0	3	48*	-50
Oc1ccc(NCc2cccc(OCc3ccc(F)cc3)c2)cc1	-1	-1	-1	38*	-6
COc1ccc(S(=O)(=O)Nc2ccc3c(c2)CC(=O)N([C@H](C)CO)C[C@H](C)[C@H](CN(C)C(=O)NC2CCCCC2)O3)cc1	3	0	-1	0	-7
O=C(O)COc1ccc2c(c1)O/C(=C\c1ccco1)C2=O	11	0	-4	52*	3
C/C=C/c1cnc2c(c1)C(=O)N([C@@H](C)CO)C[C@@H](C)[C@@H](CN(C)C(=O)NC1CCCCC1)O2	28*	0	-1	3	6
O=C(Cc1ccccc1)N1C[C@H]2[C@@H](c3ccccc31)[C@@H](CO)N2C(=O)c1ccc(F)cc1	1	0	1	0	9
NNc1cc([N+](=O)[O-])cc2c1C(=O)N(Cc1ccccc1)S2=O (configuration not stated)	0	0	-4	7	-13
